This is an account of results in PubChem BioAssay (NCI).

Each structure is given as a SMILES string. This is part of a sample that, as a whole, favours compounds with a hit. Of some 83,000 tested, about 20% had one in any assay.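 Single-dose data. Exposure time 48 hours. Values below 10 considered active.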 Unmarked numbers belong to inactive results. The source made the active and inactive calls.

The assay concerns NCI-H226 lung. The assay can be described thus: NCI-60 one-dose screen, 48 h (100 = growth as untreated, 0 = no growth, -100 = all killed). As to conditions: 10 µM unless noted. The protocol: Growth inhibition of the NCI-H226 human Non-Small Cell Lung tumor cell line is measured as a screen for anti-cancer activity. Cells are grown in 96 well plates and exposed to the test compound for 48 hours. Compounds are tested at a single concentration, which is 10^-5 M for most compounds. The reported endpoint is percent growth (GI% or GIPRCNT), where numbers from 0 - 100% represent growth inhibition, and numbers from -100% - 0 represent cell death. For example, a value of 40 represents 60% growth inhibition. A value of 0 means no net growth occurred over the course of the experiment. A value of -40 indicates 40% of cells at the beginning of the experiment died by the end of the experiment. A value of -100 means all cells are dead at the end of the experiment.
NCI-60 Human Tumor Cell Lines Screen was performed using the standard one-dose NCI protocol, which is described in more detail at https://dtp.cancer.gov/discovery_development/nci-60/default.htm.
Compounds with GIPRCNT values below 10 were considered active. Activity score was based on GIPRCNT using the following formula: […]
Score is 0 for GIPRCNT values of 100 or above, 50 for GIPRCNT values of 0, and 100 for GIPRCNT values of -100.
Consider `Cc1ccc(Nc2cc(N)nc(N)n2)cc1Cl`, for which the growth was 93.3%. In the case of `CCOC(=O)c1cc2c(n1Cc1cc(OC)c(OC)c(OC)c1)-c1nc(N)sc1CCC2` it was 73.4%; in that of `COc1cc(/C=C/C(=O)c2ccc(F)cc2)ccc1OCCCCOc1ccc(/C=C/C(=O)c2c(C)nc3ccccc3c2C)cc1OC`, 69.4%.

On to `CN1C(=O)/C(=C\c2c(Cl)cccc2Cl)c2ccccc21`, for which the growth was 100%.

For the molecule `COc1ccc(-c2nn(-c3cccc(Cl)c3)cc2-c2cc(-c3ccc(Br)cc3)nc(N)n2)cc1`, the growth was 86%. In the case of `Cn1ccnc1C(=O)/C=C/c1ccc(C(=O)Nc2ccccc2O)cc1` it was 63.4%; in that of `C#CCNC(=O)[C@H](CC)[C@H]1CC[C@H](C)[C@H]([C@@H](C)[C@H](O)[C@H](C)C(=O)[C@H](CC)C2O[C@]3(C=CC(=O)[C@]4(CC[C@@](C)([C@H]5CC[C@](O)(CC)[C@H](C)O5)O4)O3)[C@H](C)C[C@@H]2C)O1` (stereo not given in full), 57.7%. `CSc1nc(N)c(NS(=O)(=O)c2ccc(C(C)=O)cc2)c(=O)[nH]1`: the growth was 103%.

For the molecule `O=C(c1nn(-c2ccccc2)c2c1CC(NCc1ccc(F)cc1)CC2)N1CCCCC1` (stereo not given), the growth was 103%. In the case of `COc1ccccc1CNc1c2ccccc2nc2ccccc12` it was 39.9%; in that of `Oc1c(Br)cc(Br)c2ccc(Cn3cc(-c4ccc(C(F)(F)F)cc4)nn3)nc12`, 85%.

Regarding `O=C(Nc1ccc(Oc2cccc(Cl)c2)c(Cl)c1)c1cnccn1`, the growth is 64.1%.

`N#Cc1c(-c2ccccc2)cc(-c2ccc(Nc3nc(Nc4ccc(Cl)cc4)nc(Nc4ccc(Cl)cc4)n3)cc2)nc1N`: the growth was -23.4% (active).

Take `O=C(N/N=C/c1c(Cl)cccc1Cl)c1cccnc1Nc1cccc(C(F)(F)F)c1`: the growth was 18.4%.

Consider `CCOC(=O)C1=C(c2ccccc2)N=C2SC=C(c3ccc(Cl)cc3)N2C1c1ccc(Cl)cc1` (stereo not given), for which the growth was 79.5%. Then `O=S(=O)(NCCCNc1nccc(-c2c(-c3ccc(F)c(O)c3)nc3occn23)n1)c1ccc(Cl)cc1`, with 103%. In the case of `Fc1cnccc1C1CC(c2ccc(N3CCNCC3)cc2)=NN1` (stereo not given) it was 82.9%.

Regarding `CCOC(=O)C/C(=N\Nc1cc(=O)[nH]c2ccc(Br)cc12)C(=O)OCC`, the growth is 86.9%. Take `CCCCCCC12CCC(=O)N1CCc1cncn12` (stereo not given): the growth was 99.8%. Then `O=C(c1ccccc1)c1ccc(C2CCCCC2)cc1`, with 92.4%.

With `CN(C)Cc1ccc(O)c(C(=O)O)c1`, the growth was 108%. Regarding `CCCNc1nc2ccccc2c2c1S(=O)(=O)c1ccc(Cl)cc1C2=O`, the growth was 34.7%. Then `COc1ccccc1NC(=O)N=Nc1c(O)[nH]c2ccccc12`, with 86.5%; and `COCCn1cc(-c2csc(-c3cn(C)c4ccc(Br)cc34)n2)c2cccnc21`, with 86.4%. In the case of `CC(=O)N1N=C(c2ccc(Nc3nc(Nc4ccccc4)nc(Nc4ccccc4)n3)cc2)CC1c1ccccc1` (stereo not given) it was 86%. As to `CC(C)c1ccc(-n2c(=S)[nH]c3sc4cc(O)ccc4c3c2=O)cc1`, the growth is 92.5%. Then `Clc1ccc(/C=N\N=C\c2ccc(Cl)c(Cl)c2)cc1Cl`, with 104%; and `Cc1cc(S(=O)(=O)/N=C(\N)n2nc(C)c(C)c2C)c(SCc2ccccc2)cc1Cl`, with 78.6%; and `Cc1nc2sc(C(=O)Nc3cccc4ccccc34)c(N)c2cc1C(O)c1ccccc1` (stereo not given), with 46.1%. For `COC1=CC(c2ccc[nH]2)=N/C1=C\c1[nH]c(C)c(C(=O)OC(C)C)c1C`, the growth is -27.4% (active). In the case of `Cc1cc(C)c2c(c1)N(C)c1ncnc(-n3cnc4cc(C)ccc43)c1CC2C` (stereo not given) it was 49.9%; in that of `COc1cc(C2c3cc(OC(C)=O)c(OC)cc3CC3C(=O)OCC32)ccc1OC(C)=O` (stereo not given), 107%. Then `COc1ccc(C2CC(c3ccc(Nc4nc(Nc5ccccc5)nc(Nc5ccccc5)n4)cc3)=NN2C(C)=O)cc1` (stereo not given), with 98.1%; and `COc1c(C(=O)Nc2ccc(C)c(Br)c2)ccc2ccccc12`, with 103%; and `CCN1C(=S)N(c2ccccc2)C2C1NN=c1s/c(=C3\C(=O)N(C(C)C)c4ccccc43)c(=O)n12` (stereo not given), with 66.7%. Then `COc1cc2oc(-c3cccc(NC(=O)c4ccccc4)c3)cc(=O)c2c(OC)c1OC`, with 81.4%.

On to `COCCNC(=O)Nc1ccc2nc(-c3cccs3)c(-c3cccs3)nc2c1`, for which the growth is 92.8%. As to `Cc1cn(-c2cc(NC(=O)c3cncc(C#Cc4cnc(N)c5ncccc45)c3)cc(C(F)(F)F)c2)cn1`, the growth is 45.7%. In the case of `NC(=O)C(=O)c1ccccc1NC=O` it was 97.3%; in that of `CCOC(=O)NC(C)C`, 112%.
